# Assay results from PubChem BioAssay (Tox21).
# Results filed as inconclusive are left out. Entries that show only a call come without a potency. A number with no mark means an inactive call. Active and inactive are the calls of the source. Unless noted, the call rests on the fitted dose curve; in most records, active means well fitted curve in the direction sought with a large enough effect in the repeat runs; inconclusive means weak or mixed curves; inactive means no such curve, though single readings can be large; an effect the other way counts as inactive or inconclusive.
# Columns and labels:
# [1] = qHTS assay to identify small molecule antagonists of the retinoid acid receptor (RAR) signaling pathway - cell viability counter screen (AID 1159551); conditions: C3RL4 cells viability, ATP luminescence (CellTiter-Glo), 6 h; series mostly up to 92.4 µM; further: nearly all actives have a fitted effect of over 35% in size; further: potency means the concentration at half of the fitted maximal effect
# Method in brief: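 Following overnight attachment, C3RL4 reporter cells received DMSO-dissolved compounds and then retinol (1 uM final). Six hours later at 37 C, ATP content was measured by CellTiter-Glo luminescence.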
# [2] = qHTS assay to identify small molecule antagonists of the retinoic acid receptor (RAR) signaling pathway (AID 1159552; further: nearly all actives have a fitted effect of over 50% in size); conditions: C3RL4 RARE luciferase reporter, retinol-stimulated, 6 h; series mostly up to 92.4 µM
# Method in brief: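 C3RL4 RARE-luc cells, overnight plating; retinol 1 uM final added right after compound; 6 hr 37 C; luciferase read at 30 min RT.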
# [3] = qHTS assay to identify small molecule antagonists of the estrogen related receptor (ERR) signaling pathway from Tox21 library - cell viability counter screen (AID 1224834); conditions: ERR reporter cells viability, CellTiter-Fluor, 17.5 h; series mostly up to 92.4 µM; further: nearly all actives have a fitted effect of over 30% in size; further: potency means the concentration at half of the fitted maximal effect
# Method in brief: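 Viability readout (CellTiter-Fluor fluorescence, 30 min at 37 C) multiplexed with the ERR assay; cells treated 17.5 h at 37 C with compounds delivered in DMSO.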
# [4] = target: Luciferin 4-monooxygenase (Photinus pyralis) (UniProt P08659); test: qHTS assay to identify small molecule inhibitors of firefly luciferase (AID 1224835); further: nearly all actives have a fitted effect of over 25% in size; further: potency means the concentration at half of the fitted maximal effect; conditions: purified P. pyralis luciferase, luminescence inhibition; series mostly up to 115 µM
# Method in brief: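 Inhibition of purified Photinus luciferase is measured by luminescence. Substrate levels (D-luciferin, ATP) sit at their KM values. Each compound is tested in a concentration series.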
# [5] = qHTS assay to identify small molecule agonists of the constitutive androstane receptor (CAR) signaling pathway - cell viability counter screen (AID 1224836); conditions: HepG2-CYP2B6-hCAR viability, CellTiter-Fluor, 23 h, PK11195 added to every well; series mostly up to 92.4 µM; further: nearly all actives have a fitted effect of over 45% in size; further: potency means the concentration at half of the fitted maximal effect
# Method in brief: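 Using CellTiter-Fluor, viability of HepG2 cells harbouring hCAR and CYP2B6-2.2kb was measured following 23 h incubation with a 15-concentration compound series plus PK11195 (0.75 uM final).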
# [6] = qHTS assay to identify small molecule antagonists of the constitutive androstane receptor (CAR) signaling pathway - cell viability counter screen (AID 1224837); conditions: HepG2-CYP2B6-hCAR viability, CellTiter-Fluor, 23 h, co-treated with 50 nM CITCO; series mostly up to 92.4 µM; further: nearly all actives have a fitted effect of over 45% in size; further: potency means the concentration at half of the fitted maximal effect
# Method in brief: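 Fluorescence from CellTiter-Fluor served as the viability signal. Human hepatoma HepG2 cells stably bearing hCAR and CYP2B6-2.2kb received compound plus CITCO (50 nM final) for 23 hr.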
# [7] = target: Nuclear receptor subfamily 1 group I member 3 (Homo sapiens) (UniProt Q14994); test: qHTS assay to identify small molecule antagonists of the constitutive androstane receptor (CAR) signaling pathway (AID 1224838); conditions: HepG2-CYP2B6-hCAR luciferase, CITCO-stimulated, 24 h; series mostly up to 92.4 µM;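 further: HepG2 cells stably expressing hCAR with CYP2B6 luciferase reporter stimulated by CITCO; nearly all actives have a fitted effect of over 40% in size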; further: potency means the concentration at half of the fitted maximal effect
# Method in brief: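 Quantitative HTS in double-stable HepG2-CYP2B6-hCAR cells. After 4 h plating, cells get compound (15 concentrations) and CITCO at 50 nM final, incubate 24 h at 37 C, then ONE-Glo luminescence is read.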
# [8] = target: Nuclear receptor subfamily 1 group I member 3 (Homo sapiens) (UniProt Q14994); test: qHTS assay to identify small molecule agonists of the constitutive androstane receptor (CAR) signaling pathway (AID 1224839); conditions: HepG2 hCAR CYP2B6-luciferase, agonist mode, 24 h; series mostly up to 92.4 µM;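 further: HepG2 cells stably carrying human CAR and a CYP2B6 luciferase reporter; nearly all actives have a fitted effect of over 15% in size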
# Method in brief: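 Double-stable HepG2 cells (hCAR, CYP2B6-2.2kb) seeded 4 h before compound addition. Exposure 24 h with 0.75 uM PK11195 final. Luciferase detected by ONE-Glo.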
# [9] = qHTS assay to identify small molecule antagonists of the estrogen related receptor signaling pathway with the pleiotropic PPARgamma coactivator (PGC) from Tox21 10K library - cell viability counter screen (AID 1224840; active means well fitted cell-killing curve with a large enough effect in the repeat runs, not every such curve was filed as active; further: nearly all actives have a fitted effect of over 40% in size; further: potency means the concentration at half of the fitted maximal effect); conditions: PGC/ERR reporter cells viability, CellTiter-Fluor, 17.5 h; series mostly up to 92.4 µM
# Method in brief: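 Compounds in DMSO, alongside positive and negative controls, were pinned onto PGC/ERR cells (2,000 per well). Exposure lasted 17.5 hours at 37 C, followed by a 30-minute CellTiter-Fluor incubation and fluorescence reading.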
# [10] = target: Thyrotropin receptor (Homo sapiens) (UniProt P16473); test: qHTS assay to identify small molecule agonists of the thyroid stimulating hormone receptor (TSHR) signaling pathway (AID 1224843; calls by dose curve; further: nearly all actives have a fitted effect of over 45% in size); conditions: TSHR-HEK293 cells, cAMP HTRF, agonist mode, 30 min; series mostly up to 92.4 µM
# Method in brief: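 HEK293 cells stably bearing the thyrotropin receptor were plated at 800 cells/well and challenged with compound (30 min, RT). Accumulated cAMP was quantified via cAMP-d2 competing for cryptate-tagged antibody.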
# [11] = qHTS assay to identify small molecule antagonists of the estrogen related receptor signaling pathway with the pleiotropic PPARgamma coactivator (PGC) from Tox21 10K library (AID 1224841; call rule not given here; further: actives are mostly falling curves and most rising ones were filed inactive; nearly all actives have a fitted effect of over 50% in size; further: potency means the concentration at half of the fitted maximal effect); conditions: PGC/ERR reporter cell line, ONE-Glo luciferase, 18 h; series mostly up to 92.4 µM
# Method in brief: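 Compound exposure ran 18 hours at 37 C in PGC/ERR cells (2,000/well) that had first rested 6 hours in a 37 C/5% CO2 incubator. Luciferase activity was then detected with One-Glo after a 30-minute room-temperature step.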
# [12] = qHTS assay to identify small molecule agonists of the estrogen related receptor signaling pathway with the pleiotropic PPARgamma coactivator (PGC) from Tox21 10K library (AID 1224842); conditions: PGC/ERR reporter cell line, luciferase ONE-Glo, 18 h; series mostly up to 92.4 µM; further: nearly all actives have a fitted effect of over 15% in size
# Method in brief: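 Luminescence from One-Glo (30 min, room temperature) measured after PGC/ERR cells had 18 h at 37 C with pinned compound (23 nL in DMSO). Cells had been seeded at 2,000 per well and pre-incubated 6 h.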
# [13] = qHTS assay to identify small molecule agonists of the retinoic acid receptor (RAR) signaling pathway (AID 1159553); conditions: C3RL4 RARE luciferase reporter, agonist, 6 h; activation: at 73.3 µM (top of the series) unless noted
# Method in brief: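 Cell line C3RL4, RARE luciferase reporter. Treatment: compounds in DMSO, 6 hr, 37 C, 5% CO2, after overnight plating. Detection: luminescence, 30 min RT after reagent.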
# [14] = qHTS assay to identify small molecule antagonists of the estrogen related receptor (ERR) signaling pathway - cell viability counter screen (AID 1224818); conditions: ERR reporter cell line viability counter screen; series mostly up to 46.1 µM;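 further: viability measured after 17.5 h of compound exposure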
# Method in brief: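 Here, ERR cells are plated at 2,000 cells per well, allowed 6 h to attach, and treated with compounds in DMSO for 17.5 h at 37 C. CellTiter-Fluor is then added and fluorescence read after 30 min.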
# [15] = qHTS assay to identify small molecule antagonists of the estrogen related receptor (ERR) signaling pathway (AID 1224819;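 further: luminescence from an ERR-driven luciferase reporter measured with One-Glo reagent; nearly all actives have a fitted effect of over 50% in size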); conditions: ERR reporter cell line, luciferase inhibition; series mostly up to 46.1 µM
# Method in brief: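 LOPAC library screened for antagonism as reduced One-Glo luminescence in ERR reporter cells (2,000/well). Compounds were added after 6 h pre-incubation and left 18 h at 37C; reading followed a 30 min room-temperature reagent step.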
# [16] = qHTS assay to identify small molecule agonists of the estrogen related receptor (ERR) signaling pathway (AID 1224820); conditions: ERR reporter cell line, luciferase agonist mode; series mostly up to 46.1 µM
# Method in brief: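 Quantitative HTS of the LOPAC library used NTP ERR reporter cells treated 18 h at 37 C. Signal is luminescence after One-Glo addition and a 30 min room-temperature incubation.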
# [17] = qHTS assay to identify small molecule antagonists of the estrogen related receptor signaling pathway with the pleiotropic PPARgamma coactivator (PGC) cell viability counter screen (AID 1224822;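 further: viability read after 17.5 h compound exposure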); conditions: ERR/PGC reporter cell line viability counter screen; series mostly up to 46.1 µM
# Method in brief: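 qHTS format, DMSO compound stocks pin-transferred onto PGC/ERR cells 6 h after plating; 17.5 h exposure at 37 C, then CellTiter-Fluor fluorescence.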
# Luciferin 4-monooxygenase (Photinus pyralis), sequence (P08659 whole entry, looked up): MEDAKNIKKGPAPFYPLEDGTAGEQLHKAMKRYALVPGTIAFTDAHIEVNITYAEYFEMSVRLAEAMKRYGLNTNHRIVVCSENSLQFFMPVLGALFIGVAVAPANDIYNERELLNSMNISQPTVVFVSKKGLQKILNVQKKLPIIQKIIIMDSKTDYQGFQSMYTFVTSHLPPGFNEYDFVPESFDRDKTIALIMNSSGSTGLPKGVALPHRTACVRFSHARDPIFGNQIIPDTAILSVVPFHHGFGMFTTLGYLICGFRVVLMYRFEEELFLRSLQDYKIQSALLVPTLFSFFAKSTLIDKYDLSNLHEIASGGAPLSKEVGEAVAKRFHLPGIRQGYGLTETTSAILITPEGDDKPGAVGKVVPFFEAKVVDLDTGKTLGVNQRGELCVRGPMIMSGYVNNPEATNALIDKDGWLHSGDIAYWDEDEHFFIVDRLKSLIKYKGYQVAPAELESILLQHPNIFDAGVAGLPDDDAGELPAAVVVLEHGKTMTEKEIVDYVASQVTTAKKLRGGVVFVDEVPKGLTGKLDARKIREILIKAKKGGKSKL
# Nuclear receptor subfamily 1 group I member 3 (Homo sapiens), sequence (Q14994 whole entry, looked up): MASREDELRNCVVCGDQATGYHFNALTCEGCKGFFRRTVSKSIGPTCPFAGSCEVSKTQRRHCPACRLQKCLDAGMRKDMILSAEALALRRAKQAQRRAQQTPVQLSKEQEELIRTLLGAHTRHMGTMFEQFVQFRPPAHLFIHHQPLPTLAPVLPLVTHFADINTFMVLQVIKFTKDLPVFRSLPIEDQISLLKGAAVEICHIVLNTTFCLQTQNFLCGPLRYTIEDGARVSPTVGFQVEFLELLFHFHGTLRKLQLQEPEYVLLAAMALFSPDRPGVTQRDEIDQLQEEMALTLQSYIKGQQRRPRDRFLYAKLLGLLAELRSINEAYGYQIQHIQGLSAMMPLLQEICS
# Thyrotropin receptor (Homo sapiens), sequence (P16473 whole entry, looked up): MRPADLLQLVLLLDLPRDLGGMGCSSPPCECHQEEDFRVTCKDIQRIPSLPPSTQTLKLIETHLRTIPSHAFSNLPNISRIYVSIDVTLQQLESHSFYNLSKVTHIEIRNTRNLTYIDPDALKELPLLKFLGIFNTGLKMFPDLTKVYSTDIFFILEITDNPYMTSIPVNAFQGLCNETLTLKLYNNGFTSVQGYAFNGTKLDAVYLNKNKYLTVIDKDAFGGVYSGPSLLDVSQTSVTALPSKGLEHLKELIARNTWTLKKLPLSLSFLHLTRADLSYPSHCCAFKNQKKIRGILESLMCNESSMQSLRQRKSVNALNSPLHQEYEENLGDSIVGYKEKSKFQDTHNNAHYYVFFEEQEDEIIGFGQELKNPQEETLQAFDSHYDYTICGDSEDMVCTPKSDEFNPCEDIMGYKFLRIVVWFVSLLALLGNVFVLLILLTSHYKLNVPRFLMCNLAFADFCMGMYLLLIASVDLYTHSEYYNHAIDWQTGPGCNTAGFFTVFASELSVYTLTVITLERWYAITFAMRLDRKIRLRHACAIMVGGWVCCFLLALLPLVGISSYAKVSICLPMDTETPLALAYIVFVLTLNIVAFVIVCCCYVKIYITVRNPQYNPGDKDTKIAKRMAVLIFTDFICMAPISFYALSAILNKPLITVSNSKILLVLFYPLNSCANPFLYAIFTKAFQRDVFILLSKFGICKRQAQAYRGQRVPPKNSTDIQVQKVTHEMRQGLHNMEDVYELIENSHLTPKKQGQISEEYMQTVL
Structure (SMILES),Potency [1],Potency [2],Potency [3],Potency [4],Potency [5],Potency [6],Potency [7],Potency [8],Potency [9],Potency [10],Potency [11],Potency [12],Potency [13],outcome [14],Potency [15],outcome [16],Potency [17]
COc1ccc(NC(=O)CC(C)=O)cc1,inactive,inactive,inactive,inactive,inactive,inactive,inactive,inactive,inactive,inactive,–,–,–,–,–,–,–
C=C(C)C(=O)OCCCCCCCCCC,–,–,inactive,inactive,inactive,inactive,inactive,inactive,inactive,inactive,inactive,inactive,–,–,–,–,–
CC(N=C(NC#N)Nc1ccncc1)C(C)(C)C (stereo not drawn),inactive,–,inactive,inactive,inactive,inactive,–,–,inactive,inactive,–,–,inactive,inactive,inactive,inactive,inactive
C#C[C@]1(OC(C)=O)CC[C@H]2[C@@H]3CCC4=C[C@@H](OC(C)=O)CC[C@@H]4[C@H]3CC[C@@]21C,inactive,–,–,inactive,inactive,inactive,–,inactive,inactive,inactive,21.1 µM (active),inactive,inactive,–,–,–,–
O=S(=O)(O)c1ccc(N=Nc2c(O)ccc3ccccc23)cc1,–,–,27.3 µM (active),35.6 µM (active),–,–,inactive,inactive,48.6 µM (active),–,–,–,inactive,–,–,–,–
CCCC(=O)OCOC(=O)C1=C(C)NC(C)=C(C(=O)OC)C1c1cccc(Cl)c1Cl (stereo not drawn),inactive,–,inactive,inactive,inactive,inactive,–,–,inactive,inactive,–,–,–,–,–,–,–
CCN(CC)c1ccc2c(-c3ccc(S(=O)(=O)O)cc3S(=O)(=O)[O-])c3ccc(=[N+](CC)CC)cc-3oc2c1,31.6 µM (active),–,22.4 µM (active),26 µM (active),31.6 µM (active),28.2 µM (active),28.2 µM (active),inactive,28.2 µM (active),–,28.2 µM (active),inactive,inactive,–,–,–,–
CCC(C)n1ncn(-c2ccc(N3CCN(c4ccc(OC[C@H]5CO[C@](Cn6cncn6)(c6ccc(Cl)cc6Cl)O5)cc4)CC3)cc2)c1=O (stereo partly drawn),inactive,–,3.76 µM (active),inactive,inactive,–,inactive,inactive,inactive,inactive,–,–,inactive,–,–,–,–
O=C1CCc2cc(OCCCCc3nnnn3C3CCCCC3)ccc2N1,inactive,–,–,inactive,inactive,inactive,–,–,inactive,–,–,–,–,inactive,–,–,inactive
CC(C)(C)c1csc(-c2cc3cc(OCc4ccccc4CC(=O)O)ccc3o2)n1,–,inactive,–,5.03 µM (active),inactive,inactive,inactive,–,inactive,inactive,–,–,inactive,–,–,–,–
C#C[C@]1(OC(C)=O)CC[C@H]2[C@@H]3CCC4=C/C(=N/O)CC[C@@H]4[C@H]3CC[C@@]21CC,inactive,–,–,inactive,inactive,inactive,inactive,inactive,inactive,–,–,inactive,inactive,–,–,–,–
O=c1c(O)c(-c2ccc(O)cc2O)oc2cc(O)cc(O)c12,inactive,–,–,–,inactive,inactive,inactive,inactive,inactive,inactive,–,–,–,inactive,–,–,inactive
